Screens (PubChem BioAssay)
Hits are enriched below; roughly 1.8% of the tested compounds scored in any of these assays.
L3MBTL1 inh: blocks human L3MBTL1; Q9Y468; AlphaScreen L3MBTL1–H3K9me1 peptide binding; Potency, µM (titrated, usually from 57.1 µM), for inactives: at the highest dose activity, negative = inhibition, most hits filed as inhibitors; 0.66% of 230,000 active; further: on the % scale 0 is the no-effect control and ±100 the full control effect; nearly all actives have a fitted effect of over 60% in size
Target sequence (Q9Y468 whole entry, looked up): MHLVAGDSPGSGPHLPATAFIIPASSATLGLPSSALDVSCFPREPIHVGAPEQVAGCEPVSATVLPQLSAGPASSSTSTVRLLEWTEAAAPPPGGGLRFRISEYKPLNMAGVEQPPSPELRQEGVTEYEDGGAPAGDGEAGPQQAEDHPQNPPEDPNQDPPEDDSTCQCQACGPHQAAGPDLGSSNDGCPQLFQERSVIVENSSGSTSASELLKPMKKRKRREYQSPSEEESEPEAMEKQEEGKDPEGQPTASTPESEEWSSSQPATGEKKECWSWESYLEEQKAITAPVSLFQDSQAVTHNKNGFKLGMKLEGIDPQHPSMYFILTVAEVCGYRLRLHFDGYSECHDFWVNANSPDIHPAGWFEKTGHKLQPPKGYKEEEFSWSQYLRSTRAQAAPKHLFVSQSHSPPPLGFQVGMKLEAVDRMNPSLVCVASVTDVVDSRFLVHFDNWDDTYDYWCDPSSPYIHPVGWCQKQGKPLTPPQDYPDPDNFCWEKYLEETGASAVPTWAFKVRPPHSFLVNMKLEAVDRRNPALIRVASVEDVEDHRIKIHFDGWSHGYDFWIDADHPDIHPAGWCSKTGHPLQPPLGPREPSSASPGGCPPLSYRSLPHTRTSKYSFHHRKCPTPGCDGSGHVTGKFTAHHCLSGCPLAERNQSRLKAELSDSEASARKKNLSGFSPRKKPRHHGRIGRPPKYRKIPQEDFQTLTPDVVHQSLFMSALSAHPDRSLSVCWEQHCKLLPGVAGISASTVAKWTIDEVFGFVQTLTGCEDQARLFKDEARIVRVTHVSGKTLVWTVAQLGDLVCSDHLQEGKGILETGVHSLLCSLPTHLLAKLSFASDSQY
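L3MBTL1 (50 nM) pre-complexed 30 min with biotinylated H3(1-15)K9me1 peptide (75 nM), then compounds added for 30 min at room temperature; AlphaScreen streptavidin donor/nickel chelate acceptor beads (10 ug/mL final) read after 30 min dark incubation.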
HTT aggregate: inhibitors of mutant huntingtin aggregate formation in PC12 cells | PC12 HttQ103-GFP aggregates, Acumen cytometry, 40 h | Potency, µM (doses to about 46.1 µM), for the others: top-dose activity change, negative = inhibition, actives largely listed as inhibitors | 1.1% of 220,000 active; further: on the % scale 0 is the no-effect control and ±100 the full control effect; nearly all actives have a fitted effect of over 60% in size
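Steps: seed 1500 PC12 HTTQ103-GFP cells/well; add tebufenozide, 100 nM final; add compound titration; add ATPLite reagent; quantify GFP aggregates by laser scanning cytometry.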
JMJD2E inh: JMJD2E (human) inhibition; B2RXH2; JMJD2E catalytic domain, FDH-coupled NADH fluorescence (FDH is formaldehyde dehydrogenase); Potency, µM (top dose mostly 57.1 µM), without a hit: at the top dose activity change, negative = inhibition, hits mostly inhibitors; 1.6% of 230,000 active; AID 2147; active means well fitted inhibition curve with a large enough effect, not every such curve was filed as active; inconclusive means small, poorly fitted or top-dose-only effect, or another doubt; inactive means no such curve, though single readings can be large or run the other way;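 further: 0% = wells with enzyme and -100% = buffer wells without enzyme; nearly all actives have a fitted effect of over 50% in size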
HTT ATP protect: cytoprotection in Huntington HTT-Q103 PC12 cell model; PC12 HTT-Q103 induced, cytoprotection, ATP luminescence, 40 h; Potency, µM (highest dose often 56.4 µM), without a hit: cytoprotection (ATP increase), most hits filed as activators; 0.14% of 230,000 active; AID 1471; further: % of control where 0% means no effect; nearly all actives have a fitted effect of over 45% in size
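Rat PC12, Q103 Htt exon1-GFP fusion, ecdysone promoter; tebufenozide inducer 100 nM final; compound titration; qHTS, 1500 cells/well; ATPlite luminescent read.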
An asterisk follows results filed as active; ? = inconclusive; / = no result shown; ! = not active in a repeat; [ ] = remark or other dose. Unless noted, the call rests on the fitted dose curve; in most records, active means well fitted curve in the direction sought with a large enough effect; inconclusive means small, poorly fitted or top-dose-only effect, or another doubt; inactive means no such curve, though single readings can be large; an effect the other way counts as inactive or inconclusive. Potency means the concentration at half of the fitted maximal effect.

SMILES	L3MBTL1 inh	HTT aggregate	JMJD2E inh	HTT ATP protect
Oc1ccc(O)c2c1C1c3ccccc3C2c2ccccc21	-12%	/	/	/
C/C(=N\NC(=O)c1ccncc1)c1cc2ccccc2oc1=O	-5%	?	14µM*	-8%[10 µM]
Cc1cc(C=O)c(C)n1-c1cccc(C(=O)O)c1	25µM*	-6%[9.22 µM]	5%	2%[10 µM]
CCC(C)n1c(=S)[nH]c2c(sc3ccc([N+](=O)[O-])cc32)c1=O (stereo not drawn)	-14%	10µM*	8%	18%[10 µM]
CCc1cc2c(nc1CC)CCN(CC/C(C)=N/OCC[C@@H]1C=C[C@H](OC(C)=O)[C@H](COC(C)=O)O1)C2	/	/	/	1%[10 µM]
COc1ccc(Nc2ccc(OC)cc2)cc1	16µM*	7%[9.22 µM]	?	-17%[10 µM]
CC(=O)c1ccc(N2CCN(C(=S)Nc3ccc(Oc4ccccc4)cc3)CC2)cc1	-7%	13µM*	?	-54%
O=C(c1csnn1)N1CCC2(CC1)CCN(c1ccncc1)CC2	/	/	/	-30%
O=[N+]([O-])c1ccc(-n2cccn2)c(-c2nn[nH]n2)c1	/	23%	0%	-19%
COc1ccc(/C=C/C2=C[C@]3(C)C[C@]2(C)[C@H](c2ccc(OC)cc2)CC3=O)cc1	/	/	-14%	11%
COc1cc([C@@H]2Oc3cc([C@H]4Oc5cc(O)cc(O)c5C(=O)[C@H]4O)ccc3O[C@H]2CO)ccc1O	/	/	28µM*	19%[1.9 µM]
CCN(CC)Cc1cc(O)c(CN(CC)CC)cc1O	3.2µM*	?	?	-19%
C#CCCCO/N=C1/C[C@@H](O)[C@@H](O)[C@@H]2[C@@H]3C(=O)N(CC)C(=O)[C@H]3CC[C@@H]12	/	/	/	5%[10 µM]
O=C(Cc1csc(N2CCOCC2)n1)N/N=C/c1ccc(O)c(O)c1O	-16%	-5%	8.9µM*	-23%
O=C(N/N=C1/C[C@@H](O)[C@@H](O)[C@@H]2[C@@H]3C(=O)N(C4CCCCC4)C(=O)[C@H]3CC[C@@H]12)OCc1ccccc1	/	/	/	-12%[10 µM]
O=C(O[C@@H]1OC2COC(=O)c3cc(O)c(O)c(O)c3-c3c(cc(O)c(O)c3O)C(=O)O[C@@H]([C@H]1O)[C@@H]2O)c1cc(O)c(O)c(O)c1	0.1µM*	-12%	-2%	/
O=C(Oc1ccccc1)N1CCC2(CC1)CCN(c1ccncc1)CC2	/	/	/	26%
O=C(O)COc1ccc(/C=N/NC(=O)COc2nsnc2N2CCOCC2)cc1	10%	10%[9.22 µM]	10%	8%[10 µM]
CCOC(=O)c1c(C)oc2c1c1c(c3ccccc32)OCN(CCCC(=O)O)C1	-11%	-14%[9.22 µM]	10µM*	25%[10 µM]
CCC1CCc2sc(C(=O)OCC(=O)N(CCOC)c3c(N)n(Cc4ccccc4)c(=O)[nH]c3=O)cc2C1 (stereo not drawn)	-11%	/	/	/
COc1ccc(-n2c(=O)c(-c3cccs3)nc3cnc(N4CCNCC4)nc32)cc1	/	/	/	-213%
Cc1nc(NCCO)c2nc(-c3ccccc3)n(CCCN(C)C)c2n1	/	/	?	-46%
Oc1ccccc1Cn1c(-c2ccccc2O)nc2ccccc21	/	25µM*	?	-7%
COc1ccccc1-c1cncnc1NCc1ccccc1	/	/	/	10%
O=[N+]([O-])c1cnc2ccccn12	/	7%[9.22 µM]	-6%	4µM*
SMILES	L3MBTL1 inh	HTT aggregate	JMJD2E inh	HTT ATP protect
O=C(O)/C=C/C(=O)c1ccc2c(c1)NC(=O)CO2	-5%	-4%	-14%	0.2µM*
COC(=O)CCCNC(=O)c1ccc2[nH]c(C)c(C)c2c1	-6%	1.3µM*	-16%	-11%
CN1CCN(c2ncnc3ccc(-c4ccccc4C(F)(F)F)cc23)CC1	/	/	/	-292%
N#CC(C#N)=C1C=CC=CN1/C(=C\c1ccco1)C(=O)c1ccc(Br)cc1	-19%	?	-5%	32%[10 µM]
COc1cc(CNc2ccc(N3CCCC3)cc2)ccc1OCc1ccccc1	?	-1%	6.3µM*	10%[10 µM]
Cc1ccc(S(=O)(=O)N[C@H]2COC(=O)[C@@H](C)COC(=O)C/C=C\[C@H]2C)cc1	/	/	/	-13%[10 µM]
COc1ccc(C(=O)N2c3cc4c(cc3C(C)=CC2(C)C)OCO4)cc1	/	11µM*	-28%	-14%
C=CC1CO1 (stereo not drawn)	/	/	/	-8%
CC(C)(C)C(=O)OCOP(=O)(OCOC(=O)C(C)(C)C)C(C)(Oc1ccc(O)cc1)P(=O)(OCOC(=O)C(C)(C)C)OCOC(=O)C(C)(C)C	/	/	/	-36%
COc1cccc2c(SCC(=O)N/N=C/c3ccccc3)cc(C)nc12	9%	?	-10%	?
O=C(NCc1ccco1)c1ccccc1NS(=O)(=O)c1ccc(Br)s1	-7%	18µM*	-1%	-53%
CCCCC#CC1C=CC(Oc2cc(OC)c(OC)c(OC)c2)C(CO)O1 (stereo not drawn)	/	/	/	-23%[10 µM]
O=S(=O)(/N=S1/CC=CCN1S(=O)(=O)c1ccccc1)c1ccccc1 (stereo not drawn)	-11%	?	28µM*	4%[10 µM]
CN(C)c1ccc(C(=C2C=CC(=[N+](C)C)C=C2)c2ccc(N(C)C)cc2)cc1	/	?	?	-98%
O=C(CSc1nc2nn(-c3ccccc3)c(=O)c-2c2n1CCCCC2)c1ccc(O)c(O)c1	8.9µM*	/	/	/
CCOc1ccc(NC(=O)Cc2ccccc2)c([N+](=O)[O-])c1	5µM*	-2%	2%	8%[10 µM]
O=C(O)CC(C(=O)O)N1C(=O)/C(=C/C=C/c2ccco2)SC1=S (stereo not drawn)	1.1µM*	-1%[9.22 µM]	11µM*	11%[10 µM]
CC1(C)Cc2c(sc3nc(-c4ccccc4)n(N)c(=O)c23)CO1	10%	-29%	0%	-17%
c1ccc(-c2cn3nc4c(nc3n2)CCCC4)cc1	/	9%	32µM*	-102%
COC(=O)[C@@]1(Cc2ccccc2)[C@H]2c3cc(C(=O)N4CCCC4)n(Cc4ccc(O)c(OC)c4)c3C[C@H]2CN1C(=O)c1ccccc1	/	/	-13%	25%
CC(=O)N(Cc1c(C)nn(-c2ccccc2)c1Cl)c1ccc(Cl)cc1	5%	13%	7%	6%
Cc1ccccc1C(=O)Nc1cccc(C(=O)N/N=C/c2cc(Cl)cc([N+](=O)[O-])c2O)c1	/	2.8µM*	-3%	-8%
N#CC1=C(N)OC2=C(CCC/C2=C/c2ccoc2)C1c1ccoc1 (stereo not drawn)	16µM*	1%	25µM*	-3%[10 µM]
Cc1ccc(S(=O)(=O)N(C(=O)c2ccco2)c2cc3sc(=O)oc3c3ccccc23)cc1	-10%	?	14µM*	/
O=C(c1ccccc1)c1c2c(cc3sc4ccccc4[n+]13)-c1cccc3cccc-2c13	-16%	7.9µM*	16µM*	/
Cc1cc(C)n(-c2nc(Nc3ccccc3)nc(-n3nc(C)cc3C)n2)n1	-5%	-2%	-5%	-10%
COc1c(N2CCNC(C)C2)c(F)cc2c(=O)c(C(=O)O)cn(C3CC3)c12 (stereo not drawn)	/	27%	?	3.2µM*!
O=[N+]([O-])c1ccccc1-c1ccc(C(=S)N2CCCCC2)o1	?	9%[9.22 µM]	-4%	2%[10 µM]
